Source: PubChem BioAssay (several laboratories)
Autophagy mod: alters autophagy in cells; 190,000 compounds, 0.98% hits; calls only at 10 µM (by protocol); MEF GFP-LC3 puncta imaging; test concentration mostly 10 µM;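 active = percentage of spot-positive cells more than 3 SD above its plate mean, without a fluorescence outlier flag or 80% toxicity; inconclusive = no clear call, values can overlap the other calls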;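 also: spot-positive cell cutoff set from DMSO-treated cells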
Insulin prom up: MIN6 insulin promoter up-regulation. z-score at 5 µM. AID 1625. 190,000 compounds, 0.3% hits. MIN6 insulin promoter-GFP reporter, high-content imaging; stronger effect = higher value;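 active = z-score above 3 at 5 µM with at least 500 cells counted in the well; inconclusive = wells under 500 cells, flagged as cytotoxic or low count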
Insulin prom inh: TRM-6 insulin promoter activity inhibition. TRM-6 cells (human fetal islet line), insulin promoter-eGFP reporter, imaging; reporter expression induced with tamoxifen. inhibition, % at 2 µM. 130,000 compounds, 0.9% hits;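 active = inhibition above the mean plus 3 SD, with well images judged a real hit on visual review, cut at about 60% in these data, passing the limit was not always enough; inconclusive = inhibition over the cutoff but images rejected on review; inactive = inhibition not above the cutoff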
Lmaj promast: reduces viability of Leishmania major promastigotes; resazurin fluorescence viability; inhibition, % at 10 µM; 200,000 compounds, 9% hits; AID 1063; in the data active = inhibition above about 50%;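 also: promastigotes grown with compound for 44 hours at 28 °C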
WT yeast gro inh: growth inhibition of WT yeast, mitochondrial fusion screen | mitochondrial fusion phenotypic screen, WT strain | AID 1362 | 190,000 compounds, 2.1% hits | inhibition, % at 10 µM; in the data active = inhibition above about 58%; tested in S. cerevisiae
Starred values were filed as active, the others as inactive; i = inactive; ? = inconclusive; . = no result given; + = active, no number. Sampled rows, rich in hits. Any-hit rate of the full collection: about 11%.

SMILES | Autophagy mod | Insulin prom up | Insulin prom inh | Lmaj promast | WT yeast gro inh
COc1ccccc1-c1cc(C(F)(F)F)nc(NCc2ccco2)n1 | i | -0.68 | . | 17.9 | 60.0*
CCOc1ccc(C(=O)OC2CCN(C)CC2)cc1 | i | 0.36 | 22.2 | 100.2* | -16.9
COc1ccc(OC)c(NC(=S)NCCC(c2ccccc2)c2ccccc2)c1 | i | . | 29.6 | 43.9 | .
Cn1ccnc1SCCNC(=O)CCc1nnc(CCc2ccccc2)o1 | i | -0.19 | . | -4.8 | -1.5
Fc1ccc(CNC(=S)Nc2cccc(Cl)c2)cc1 | i | 0.5 | 30.0 | 7.9 | 60.3*
CCCCNC(=S)N=Nc1c(O)n(Cc2ccccc2)c2ccccc12 | i | -1.09 | . | 8.9 | 17.8
O=C(COc1ccc(-c2ccccc2)cc1)N1CCCC1 | i | . | 25.9 | -5.8 | -1.8
Cc1cc(C)n2nc(-c3ccco3)nc2n1 | i | -0.15 | 15.0 | -3.3 | 9.1
Nc1ccc(-c2nc3nc(N)nc(N)c3nc2-c2ccc(N)cc2)cc1 | . | 4.9* | . | . | .
Oc1ccc(-c2cn3cc(C(F)(F)F)ccc3n2)cc1 | i | -0.15 | 20.5 | 51.3* | 8.3
O=C(CN1C(=O)C2C3CCC(C3)C2C1=O)N1CCN(Cc2ccccc2)CC1 (centres undefined) | i | . | -16.7 | -7.1 | -0.4
O=C(Nc1nc2ccc(SC(F)F)cc2s1)c1ccc2c(c1)S(=O)(=O)c1ccccc1C2=O | i | -0.14 | 29.6 | 85.8* | 14.4
CCCNC(=O)[C@H](C)NC(=O)c1ccc(Br)cc1 | i | -1.2 | . | 12.7 | -27.1
Cc1cccc(/C=N/NC(=O)Cn2nnnc2N)n1 | . | -0.2 | . | . | .
COc1ccc(NS(=O)(=O)c2cccc(Cl)c2)cc1S(=O)(=O)N1CCCCC1 | i | 0.08 | 10.3 | 59.4* | 20.8
COc1ccc(-c2nnc(Sc3nc4ccccc4o3)c3ccccc23)cc1 | i | . | . | 88.3* | 0.1
O=C1CCC(C(=O)Nc2cccc(Oc3ccccc3)c2)=NN1 | i | -0.33 | -9.1 | 1.5 | 11.5
O=C(c1cccc(Cl)c1)N1CCCC(c2ccc(Cl)cc2)=N1 | i | -0.23 | 3.7 | 8.1 | 78.4*
COc1ccccc1C1C(C(C)=O)=C(C)N=c2s/c(=C\c3cc(OC)c(OC)c(OC)c3)c(=O)n21 (centres undefined) | i | -0.91 | 36.8 | 54.9* | 19.3
CCN(CC)S(=O)(=O)c1cccc(NC(=O)COC(=O)c2cccs2)c1 | i | -0.18 | . | -3.3 | -13.4
Cc1ccc(N2C(=O)C3C4C=CC(CNC(=S)Nc5ccc(F)cc5)(O4)C3C2=O)cc1 (centres undefined) | i | 1.11 | 46.1 | 66.5* | -5.5
CCOC(=O)c1cnc2ccc(OCC)cc2c1NCc1cccnc1 | i | -0.22 | 0.0 | 65.3* | 2.3
COc1cc2c(cc1OC)C(c1cccs1)N(C(=O)c1cccnc1)CC2 (centres undefined) | i | 1.01 | . | 0.1 | -4.9
CN1CCC(N(C)C(=O)c2sc3cc(F)ccc3c2Cl)CC1 | i | -0.39 | . | 90.4* | 1.3
CC1=C(C#N)C(NC(=O)c2ccc(Cl)cc2)(C(F)(F)F)C(=O)N1 (centres undefined) | i | 0.25 | -3.3 | -5.2 | -4.5
SMILES | Autophagy mod | Insulin prom up | Insulin prom inh | Lmaj promast | WT yeast gro inh
COCC(C)n1c(SCc2ccc(OC)c(F)c2)nc2ccccc2c1=O (centres undefined) | i | 0.16 | -90.9 | 100.3* | 73.5*
Cc1ccc(NC(=S)NC2CC3CCCC(C2)N3Cc2ccco2)cc1 (centres undefined) | i | 0.06 | . | 90.5* | 7.8
CCOc1cc(CNc2ncn[nH]2)ccc1OCC(=O)NC(C)(C)C | i | 0.31 | . | -2.8 | -11.5
Cn1nc(-c2ccccc2)c(CO)c1Oc1ccc(F)cc1 | i | -0.04 | -109.1 | 1.3 | -6.5
Cc1nn(-c2ccc(F)cc2)c(C)c1CN1CCN(CCC(C)C)C(CCO)C1 (centres undefined) | i | -0.54 | . | 54.8* | 18.6
CN(c1ccc([N+](=O)[O-])cc1C(N)=O)C1CCCCC1 | i | . | 5.0 | -4.1 | -30.0
Cc1ccc(N2CCN(CC(O)COc3ccc([N+](=O)[O-])cc3)CC2)cc1 (centres undefined) | i | -1.28 | . | 96.9* | 15.0
C=C(C)Cn1c(-c2ccc(OC)cc2)nc2ccccc21 | i | . | 50.0 | 54.5* | 1.5
Cc1ccc2ncnc(Nc3ccc(C)c(C)c3)c2c1 | i | 0.22 | -3.2 | 72.8* | 37.5
COc1cccc(/C=N/NC(=O)C[n+]2ccccc2)c1O | i | -0.5 | 13.3 | -10.3 | -1.1
COC(=O)C1=C(C)N(c2ccccc2)/C(=C/c2cccs2)C1=O | i | 0.5 | . | 51.5* | 1.9
Cc1ccc(/C=C2\SC(=S)N(CCCC(=O)Nc3ccccn3)C2=O)cc1 | i | -1.38 | 51.2 | -0.2 | -11.8
CCCNC(=O)NC(=O)CSc1nncs1 | i | -0.06 | 25.0 | -7.6 | -2.9
O=C(Nc1cccc(C(F)(F)F)c1)C1CCCN1S(=O)(=O)c1cccc2cccnc12 (centres undefined) | i | . | . | 83.5* | 3.2
CC(=O)Nc1ccc(S(=O)(=O)Nc2cccc(-c3csc(C)n3)c2)cc1 | i | . | . | 3.4 | -5.0
CC(=O)c1ccc(NC(=O)COC(=O)c2c3c(nc4ccccc24)/C(=C\c2cccs2)CCC3)cc1 | i | -0.92 | 16.9 | 97.2* | -7.2
Cc1ccc(/C(=C\CN2CCCC2)c2ccccn2)cc1 | . | -0.46 | . | . | .
COc1ccc(N/C(N)=N/c2nc(C)cc(C)n2)c(OC)c1 | i | -1.9 | -40.0 | 13.8 | 4.3
O=C(N/N=C/c1ccc([N+](=O)[O-])o1)c1ccncc1 | . | -0.95 | . | . | .
O=C(NC1CCCCC1)C(c1ccc(Cl)cc1)N(C(=O)c1ccccn1)c1cccnc1 (centres undefined) | i | -0.29 | -120.0 | -1.4 | -13.7
Cn1cc(/C=C2\SC(=S)N(NC(=O)c3cccc(Cl)c3)C2=O)c2ccccc21 | . | 7.3* | . | . | .
NS(=O)(=O)c1ccc(Cl)cc1[N+](=O)[O-] | . | 1.69 | . | . | .
CCN(CC(=O)NCc1ccc(F)cc1)C(=O)/C=C/c1ccco1 | i | . | -92.9 | 3.2 | 2.6
Fc1ccccc1COc1ccc(Br)cc1CNCc1cccnc1 | i | . | . | 36.7 | 37.4
N=C1C(c2nc3ccccc3s2)=C(O)CN1Cc1ccco1 | + | 0.55 | 48.8 | 23.0 | 0.7
C#CCOCCOCCOCCNc1nc(N2CCN(C(=O)[C@H]([C@@H](C)CC)n3cc([C@@H](N)CC(C)C)nn3)CC2)nc(N2CCN(C(=O)[C@H](CCCCN)n3cc([C@@H](N)CO)nn3)CC2)n1 | i | -1.22 | . | -2.1 | -33.8
